Tests used:
[1] = molecular target: Protein kinase C gamma type (Homo sapiens) (UniProt P05129); settings: at 1 µM;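 note: each value is an averaged percent inhibition of the enzyme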
[2] = molecular target: T1, Protein kinase C iota type (Homo sapiens) (UniProt P41743); settings: at 0.1 µM
T1 sequence (whole entry): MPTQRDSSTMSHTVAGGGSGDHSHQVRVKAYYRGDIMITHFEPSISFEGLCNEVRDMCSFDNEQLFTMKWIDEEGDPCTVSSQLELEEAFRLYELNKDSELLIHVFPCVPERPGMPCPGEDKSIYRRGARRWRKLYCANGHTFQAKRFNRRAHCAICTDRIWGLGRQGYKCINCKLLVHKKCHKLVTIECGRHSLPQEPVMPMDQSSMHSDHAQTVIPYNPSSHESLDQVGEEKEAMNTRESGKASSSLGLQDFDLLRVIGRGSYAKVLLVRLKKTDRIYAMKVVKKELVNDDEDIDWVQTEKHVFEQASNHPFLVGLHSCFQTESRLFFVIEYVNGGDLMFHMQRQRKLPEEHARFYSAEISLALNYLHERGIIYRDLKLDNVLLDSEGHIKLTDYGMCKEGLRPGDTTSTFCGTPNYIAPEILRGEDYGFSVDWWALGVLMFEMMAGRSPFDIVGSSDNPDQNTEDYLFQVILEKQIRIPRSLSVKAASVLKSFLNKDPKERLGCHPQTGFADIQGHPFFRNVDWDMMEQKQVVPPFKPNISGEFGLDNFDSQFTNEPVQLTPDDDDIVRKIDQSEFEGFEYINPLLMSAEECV

[3] = molecular target: T1, Protein kinase C iota type (Homo sapiens); settings: at 1 µM
[4] = molecular target: Protein kinase C theta type (Homo sapiens) (UniProt Q04759); settings: at 0.1 µM
Chain of Protein kinase C theta type (Homo sapiens) (Q04759 whole entry, looked up): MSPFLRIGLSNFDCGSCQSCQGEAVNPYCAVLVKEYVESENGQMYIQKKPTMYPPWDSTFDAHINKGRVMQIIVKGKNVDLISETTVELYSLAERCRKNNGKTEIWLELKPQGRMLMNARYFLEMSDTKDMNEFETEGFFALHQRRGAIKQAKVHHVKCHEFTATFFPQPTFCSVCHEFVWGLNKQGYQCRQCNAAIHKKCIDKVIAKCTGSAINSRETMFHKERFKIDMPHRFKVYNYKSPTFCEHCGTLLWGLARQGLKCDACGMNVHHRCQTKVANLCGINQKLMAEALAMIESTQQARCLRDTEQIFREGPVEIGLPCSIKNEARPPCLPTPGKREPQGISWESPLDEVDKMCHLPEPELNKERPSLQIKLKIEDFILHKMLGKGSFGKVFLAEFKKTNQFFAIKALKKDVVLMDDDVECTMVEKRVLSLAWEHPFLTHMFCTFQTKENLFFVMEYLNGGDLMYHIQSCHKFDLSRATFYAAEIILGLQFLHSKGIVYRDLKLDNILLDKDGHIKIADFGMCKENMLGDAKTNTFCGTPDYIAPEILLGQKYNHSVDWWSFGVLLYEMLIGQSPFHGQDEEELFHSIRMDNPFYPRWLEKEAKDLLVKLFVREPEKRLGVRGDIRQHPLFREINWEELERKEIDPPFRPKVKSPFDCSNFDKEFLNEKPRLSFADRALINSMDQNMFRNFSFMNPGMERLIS

[5] = molecular target: Protein kinase C theta type (Homo sapiens) (UniProt Q04759); settings: at 1 µM
[6] = molecular target: Protein kinase C beta type (Homo sapiens) (UniProt P05771); settings: at 0.1 µM
Chain of Protein kinase C beta type (Homo sapiens) (P05771 2-671 limits assumed): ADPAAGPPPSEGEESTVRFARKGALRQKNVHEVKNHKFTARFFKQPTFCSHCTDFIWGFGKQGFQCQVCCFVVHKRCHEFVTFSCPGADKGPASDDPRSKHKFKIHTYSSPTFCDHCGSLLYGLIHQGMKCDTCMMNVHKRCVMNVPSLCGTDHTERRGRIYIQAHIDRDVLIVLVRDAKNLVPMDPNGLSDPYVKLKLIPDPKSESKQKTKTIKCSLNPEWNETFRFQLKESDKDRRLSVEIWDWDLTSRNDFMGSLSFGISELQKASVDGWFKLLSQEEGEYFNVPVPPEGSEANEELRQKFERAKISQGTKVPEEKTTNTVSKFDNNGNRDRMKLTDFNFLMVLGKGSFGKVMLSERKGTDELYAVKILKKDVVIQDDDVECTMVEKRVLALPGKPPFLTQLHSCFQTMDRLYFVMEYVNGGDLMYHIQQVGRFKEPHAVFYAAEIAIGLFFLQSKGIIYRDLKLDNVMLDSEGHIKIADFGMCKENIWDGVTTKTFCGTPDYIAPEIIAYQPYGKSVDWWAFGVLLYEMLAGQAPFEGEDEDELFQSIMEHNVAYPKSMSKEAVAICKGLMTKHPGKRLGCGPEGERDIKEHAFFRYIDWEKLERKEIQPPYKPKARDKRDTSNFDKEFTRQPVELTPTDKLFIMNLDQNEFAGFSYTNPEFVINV

[7] = molecular target: Protein kinase C beta type (Homo sapiens) (UniProt P05771); settings: at 1 µM
[8] = molecular target: T2, Serine/threonine-protein kinase D1 (Homo sapiens) (UniProt Q15139); settings: at 0.1 µM
T2 sequence (whole entry): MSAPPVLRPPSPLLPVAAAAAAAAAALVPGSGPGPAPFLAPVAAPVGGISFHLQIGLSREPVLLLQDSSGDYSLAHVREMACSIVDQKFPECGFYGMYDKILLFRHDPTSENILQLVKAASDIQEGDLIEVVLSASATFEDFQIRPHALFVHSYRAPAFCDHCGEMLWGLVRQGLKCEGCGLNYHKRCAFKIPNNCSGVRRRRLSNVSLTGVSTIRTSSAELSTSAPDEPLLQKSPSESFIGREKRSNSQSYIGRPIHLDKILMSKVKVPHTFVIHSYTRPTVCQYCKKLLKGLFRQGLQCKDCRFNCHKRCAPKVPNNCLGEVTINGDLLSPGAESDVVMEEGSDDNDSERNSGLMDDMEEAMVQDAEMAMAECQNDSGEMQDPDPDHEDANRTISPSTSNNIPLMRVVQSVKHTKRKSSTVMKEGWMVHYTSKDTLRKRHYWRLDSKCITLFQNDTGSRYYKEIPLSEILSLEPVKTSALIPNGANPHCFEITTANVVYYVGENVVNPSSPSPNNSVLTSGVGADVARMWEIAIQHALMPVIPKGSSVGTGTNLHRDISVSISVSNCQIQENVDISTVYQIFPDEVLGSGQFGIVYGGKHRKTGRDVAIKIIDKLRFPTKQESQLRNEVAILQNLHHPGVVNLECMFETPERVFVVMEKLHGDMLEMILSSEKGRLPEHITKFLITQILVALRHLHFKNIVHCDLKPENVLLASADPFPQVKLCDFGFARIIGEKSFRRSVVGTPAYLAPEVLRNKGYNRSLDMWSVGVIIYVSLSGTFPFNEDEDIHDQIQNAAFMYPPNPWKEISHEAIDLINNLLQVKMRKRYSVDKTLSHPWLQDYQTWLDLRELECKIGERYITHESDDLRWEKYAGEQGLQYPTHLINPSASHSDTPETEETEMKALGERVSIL

[9] = molecular target: T2, Serine/threonine-protein kinase D1 (Homo sapiens); settings: at 1 µM
[10] = molecular target: T3, Serine/threonine-protein kinase D2 (Homo sapiens) (UniProt Q9BZL6); settings: at 0.1 µM
T3 sequence (whole entry): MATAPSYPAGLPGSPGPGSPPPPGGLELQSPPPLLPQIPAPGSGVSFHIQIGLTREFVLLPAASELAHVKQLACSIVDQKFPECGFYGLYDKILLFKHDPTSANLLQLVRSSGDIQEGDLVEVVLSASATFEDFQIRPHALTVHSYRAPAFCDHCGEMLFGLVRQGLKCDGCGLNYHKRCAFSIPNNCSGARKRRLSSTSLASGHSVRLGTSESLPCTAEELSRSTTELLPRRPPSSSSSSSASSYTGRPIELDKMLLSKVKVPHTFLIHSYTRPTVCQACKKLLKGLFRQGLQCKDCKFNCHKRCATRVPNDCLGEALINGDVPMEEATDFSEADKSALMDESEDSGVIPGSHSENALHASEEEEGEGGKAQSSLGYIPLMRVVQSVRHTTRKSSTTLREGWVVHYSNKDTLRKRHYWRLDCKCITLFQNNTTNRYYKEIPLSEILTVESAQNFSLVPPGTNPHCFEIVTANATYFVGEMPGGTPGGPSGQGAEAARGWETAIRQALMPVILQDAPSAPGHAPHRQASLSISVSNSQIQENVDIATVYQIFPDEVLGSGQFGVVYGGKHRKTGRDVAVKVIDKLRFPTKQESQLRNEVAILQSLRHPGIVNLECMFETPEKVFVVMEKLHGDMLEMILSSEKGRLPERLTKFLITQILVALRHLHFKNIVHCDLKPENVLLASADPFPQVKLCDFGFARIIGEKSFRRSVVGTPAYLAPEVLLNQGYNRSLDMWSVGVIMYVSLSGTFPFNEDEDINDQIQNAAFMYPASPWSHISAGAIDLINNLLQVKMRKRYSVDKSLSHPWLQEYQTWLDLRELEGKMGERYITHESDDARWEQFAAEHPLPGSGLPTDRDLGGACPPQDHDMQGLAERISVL

[11] = molecular target: T3, Serine/threonine-protein kinase D2 (Homo sapiens); settings: at 1 µM
[12] = molecular target: T4, Serine/threonine-protein kinase D3 (Homo sapiens) (UniProt O94806); settings: at 0.1 µM
T4 sequence (whole entry): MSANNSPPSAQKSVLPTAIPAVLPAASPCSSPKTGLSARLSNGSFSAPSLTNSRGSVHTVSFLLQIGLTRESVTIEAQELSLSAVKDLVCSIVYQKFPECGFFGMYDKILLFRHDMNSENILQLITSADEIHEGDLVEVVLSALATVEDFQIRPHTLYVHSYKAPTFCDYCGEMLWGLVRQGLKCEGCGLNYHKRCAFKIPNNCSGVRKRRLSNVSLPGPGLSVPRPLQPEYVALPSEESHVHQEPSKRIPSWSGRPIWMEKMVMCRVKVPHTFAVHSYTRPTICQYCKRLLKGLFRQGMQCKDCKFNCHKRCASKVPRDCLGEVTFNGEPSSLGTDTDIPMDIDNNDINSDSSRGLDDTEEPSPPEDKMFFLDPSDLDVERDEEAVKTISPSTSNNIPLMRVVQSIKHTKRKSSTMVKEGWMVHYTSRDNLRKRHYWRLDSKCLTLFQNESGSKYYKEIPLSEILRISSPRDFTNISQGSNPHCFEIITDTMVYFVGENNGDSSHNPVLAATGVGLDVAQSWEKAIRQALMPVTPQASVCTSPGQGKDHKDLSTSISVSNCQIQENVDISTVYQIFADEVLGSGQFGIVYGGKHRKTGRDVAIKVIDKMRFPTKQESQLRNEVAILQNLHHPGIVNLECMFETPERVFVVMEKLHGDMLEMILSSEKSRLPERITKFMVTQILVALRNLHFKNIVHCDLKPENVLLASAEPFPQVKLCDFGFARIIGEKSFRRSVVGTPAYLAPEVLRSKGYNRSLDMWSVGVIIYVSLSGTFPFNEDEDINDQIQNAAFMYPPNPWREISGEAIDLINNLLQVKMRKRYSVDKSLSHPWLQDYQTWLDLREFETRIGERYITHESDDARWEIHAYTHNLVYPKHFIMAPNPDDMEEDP

[13] = molecular target: T4, Serine/threonine-protein kinase D3 (Homo sapiens); settings: at 1 µM
[14] = molecular target: T5, cGMP-dependent protein kinase 1 (Homo sapiens) (UniProt Q13976); settings: at 0.1 µM
T5 sequence (whole entry): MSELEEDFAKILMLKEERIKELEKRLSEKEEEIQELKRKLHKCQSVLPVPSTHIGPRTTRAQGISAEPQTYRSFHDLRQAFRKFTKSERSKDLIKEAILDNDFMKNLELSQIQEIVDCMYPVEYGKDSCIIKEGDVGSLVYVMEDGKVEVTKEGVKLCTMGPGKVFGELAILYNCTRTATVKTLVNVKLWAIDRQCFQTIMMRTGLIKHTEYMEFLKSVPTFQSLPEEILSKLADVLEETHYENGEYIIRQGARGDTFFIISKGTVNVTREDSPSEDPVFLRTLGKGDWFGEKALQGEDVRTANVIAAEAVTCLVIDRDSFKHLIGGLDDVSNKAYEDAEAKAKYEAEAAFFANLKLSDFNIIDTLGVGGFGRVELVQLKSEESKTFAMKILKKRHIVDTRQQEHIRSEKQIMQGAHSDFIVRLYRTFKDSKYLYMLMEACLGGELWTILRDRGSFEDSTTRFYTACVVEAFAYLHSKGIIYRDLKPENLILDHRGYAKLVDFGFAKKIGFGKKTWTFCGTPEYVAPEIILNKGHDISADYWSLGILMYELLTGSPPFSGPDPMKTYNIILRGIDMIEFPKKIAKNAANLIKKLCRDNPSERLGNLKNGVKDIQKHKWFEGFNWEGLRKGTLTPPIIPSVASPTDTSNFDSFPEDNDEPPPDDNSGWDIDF

[15] = molecular target: T5, cGMP-dependent protein kinase 1 (Homo sapiens); settings: at 1 µM
[16] = molecular target: T6, cGMP-dependent protein kinase 2 (Homo sapiens) (UniProt Q13237); settings: at 0.1 µM
T6 sequence (whole entry): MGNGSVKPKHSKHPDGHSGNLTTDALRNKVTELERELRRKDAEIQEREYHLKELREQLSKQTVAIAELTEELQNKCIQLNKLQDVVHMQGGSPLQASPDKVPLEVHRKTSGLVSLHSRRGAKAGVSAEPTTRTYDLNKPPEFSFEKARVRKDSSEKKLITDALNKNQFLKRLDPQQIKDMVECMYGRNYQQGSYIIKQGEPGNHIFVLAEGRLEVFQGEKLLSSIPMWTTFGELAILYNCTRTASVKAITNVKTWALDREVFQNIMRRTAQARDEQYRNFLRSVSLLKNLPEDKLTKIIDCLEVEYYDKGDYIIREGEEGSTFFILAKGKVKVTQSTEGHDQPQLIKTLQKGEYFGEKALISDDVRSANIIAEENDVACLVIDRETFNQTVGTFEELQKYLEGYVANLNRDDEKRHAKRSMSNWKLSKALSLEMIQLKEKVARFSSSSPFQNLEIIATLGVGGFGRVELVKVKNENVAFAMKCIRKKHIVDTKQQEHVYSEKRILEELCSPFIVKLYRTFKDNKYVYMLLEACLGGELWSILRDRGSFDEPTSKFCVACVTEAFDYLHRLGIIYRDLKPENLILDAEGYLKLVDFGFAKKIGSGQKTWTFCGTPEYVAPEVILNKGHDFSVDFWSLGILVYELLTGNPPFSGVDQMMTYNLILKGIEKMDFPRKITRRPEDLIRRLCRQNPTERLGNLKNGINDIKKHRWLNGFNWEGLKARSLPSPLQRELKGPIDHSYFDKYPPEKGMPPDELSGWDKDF

[17] = molecular target: T6, cGMP-dependent protein kinase 2 (Homo sapiens); settings: at 1 µM
[18] = molecular target: T7, cAMP-dependent protein kinase catalytic subunit PRKX (Homo sapiens) (UniProt P51817); settings: at 0.1 µM
T7 sequence (whole entry): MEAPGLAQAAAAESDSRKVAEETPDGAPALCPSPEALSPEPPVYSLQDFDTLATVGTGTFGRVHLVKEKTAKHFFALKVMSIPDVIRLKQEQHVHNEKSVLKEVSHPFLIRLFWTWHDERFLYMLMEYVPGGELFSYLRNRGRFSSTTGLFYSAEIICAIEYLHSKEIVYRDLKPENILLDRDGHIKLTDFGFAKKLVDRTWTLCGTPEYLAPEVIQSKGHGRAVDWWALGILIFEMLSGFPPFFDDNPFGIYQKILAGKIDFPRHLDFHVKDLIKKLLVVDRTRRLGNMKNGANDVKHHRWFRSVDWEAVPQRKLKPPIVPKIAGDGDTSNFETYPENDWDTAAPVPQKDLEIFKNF

[19] = molecular target: T7, cAMP-dependent protein kinase catalytic subunit PRKX (Homo sapiens); settings: at 1 µM
[20] = molecular target: Rho-associated protein kinase 1 (Homo sapiens) (UniProt Q13464); settings: at 0.1 µM;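 note: values are mean percent inhibition of ROCK1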
Chain of Rho-associated protein kinase 1 (Homo sapiens) (Q13464 2-1354 limits assumed): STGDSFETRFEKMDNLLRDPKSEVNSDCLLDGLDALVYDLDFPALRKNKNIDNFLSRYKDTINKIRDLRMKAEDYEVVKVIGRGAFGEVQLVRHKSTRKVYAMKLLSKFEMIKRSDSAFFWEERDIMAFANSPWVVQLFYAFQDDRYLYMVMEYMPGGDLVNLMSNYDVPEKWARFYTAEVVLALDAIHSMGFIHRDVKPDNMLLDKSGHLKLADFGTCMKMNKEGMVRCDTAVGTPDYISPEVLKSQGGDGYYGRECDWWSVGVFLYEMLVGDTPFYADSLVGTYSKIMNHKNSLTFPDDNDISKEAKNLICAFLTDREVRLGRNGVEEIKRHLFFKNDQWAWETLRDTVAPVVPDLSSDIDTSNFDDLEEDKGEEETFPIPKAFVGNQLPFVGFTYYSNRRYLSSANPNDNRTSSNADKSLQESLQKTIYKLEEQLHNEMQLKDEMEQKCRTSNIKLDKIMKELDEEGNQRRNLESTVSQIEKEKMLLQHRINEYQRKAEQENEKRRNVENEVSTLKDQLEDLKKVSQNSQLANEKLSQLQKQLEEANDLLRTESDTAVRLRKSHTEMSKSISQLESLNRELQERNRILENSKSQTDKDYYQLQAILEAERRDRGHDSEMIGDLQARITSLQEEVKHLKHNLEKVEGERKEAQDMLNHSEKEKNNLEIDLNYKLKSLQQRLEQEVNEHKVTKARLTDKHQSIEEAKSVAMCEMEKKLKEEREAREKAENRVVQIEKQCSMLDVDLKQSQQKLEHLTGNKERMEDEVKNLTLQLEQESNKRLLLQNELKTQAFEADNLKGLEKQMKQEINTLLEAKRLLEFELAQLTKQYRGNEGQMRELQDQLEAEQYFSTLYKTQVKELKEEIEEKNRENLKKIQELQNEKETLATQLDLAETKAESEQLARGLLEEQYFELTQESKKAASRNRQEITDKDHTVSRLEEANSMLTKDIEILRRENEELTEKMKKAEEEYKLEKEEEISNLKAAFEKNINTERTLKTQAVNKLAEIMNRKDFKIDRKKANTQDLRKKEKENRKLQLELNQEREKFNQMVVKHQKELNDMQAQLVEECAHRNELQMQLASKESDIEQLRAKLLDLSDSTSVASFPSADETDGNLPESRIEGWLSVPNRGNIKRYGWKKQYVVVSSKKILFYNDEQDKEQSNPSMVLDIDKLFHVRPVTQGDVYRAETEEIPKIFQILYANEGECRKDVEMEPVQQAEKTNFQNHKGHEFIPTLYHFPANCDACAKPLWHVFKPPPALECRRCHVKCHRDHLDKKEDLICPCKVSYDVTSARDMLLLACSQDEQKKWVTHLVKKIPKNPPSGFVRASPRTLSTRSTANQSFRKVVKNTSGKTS

SMILES | inhibition [1] [%] | inhibition [2] [%] | inhibition [3] [%] | inhibition [4] [%] | inhibition [5] [%] | inhibition [6] [%] | inhibition [7] [%] | inhibition [8] [%] | inhibition [9] [%] | inhibition [10] [%] | inhibition [11] [%] | inhibition [12] [%] | inhibition [13] [%] | inhibition [14] [%] | inhibition [15] [%] | inhibition [16] [%] | inhibition [17] [%] | inhibition [18] [%] | inhibition [19] [%] | inhibition [20] [%]
O=C1NC(=O)C(c2cccc(Cl)c2)=C1Nc1ccc(Cl)c(C(=O)O)c1 | 4.28 | 0.11 | 0.87 | 1.72 | 3.51 | 1 | 1.2 | 2.5 | 3.42 | 3.1 | 3.62 | 2.22 | 2.81 | 1.11 | 2 | -0.19 | 1.58 | 2.51 | 2.74 | -0.01
O=C(Nc1n[nH]c2nc(-c3ccco3)ccc12)C1CC1 | 3.88 | 1.28 | -0.15 | 0.24 | -0.12 | 0.74 | 1.21 | 0.7 | 1.4 | -0.13 | 1.79 | 0.02 | 1.55 | 2.2 | 4.23 | 0.68 | 3.61 | 2.71 | 3.87 | 1.29
